This is part of a sample that, as a whole, favours compounds with a hit. Of some 83,000 tested, about 20% had one in any assay.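 For each line, cells grew in 96-well plates with the test compound present at a single concentration for 48 hours.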 Unmarked numbers belong to inactive results. Calls of active or inactive are those of the source. How the source made its calls: active means growth percent below 10; inactive means the rest.

This note sets out measurements from PubChem BioAssay (NCI).

The test system of this assay is MDA-MB-231 breast. Nature of the assay: NCI-60 one-dose screen, 48 h (100 = growth as untreated, 0 = no growth, -100 = all killed). The following applies: 10 µM.
On to `C=CC(=O)OCCCCCCCC`, for which the growth was 109%.
As for `CCOC(=O)CNN`, the figure is 107%; as for `NNc1ccccc1C(=O)O`, 104%.
Take `CCOC(=O)C1=C(Nc2ccc(Br)cc2)C(=O)N(CC)C1`: the growth is 81.8%.
As for `Cc1cc(C(O)(c2ccc(Nc3ccccc3)cc2)c2ccc(Nc3ccc(S(=O)(=O)O)cc3)cc2)ccc1N` (centres undefined), the figure is -51.5% (active); as for `CC1(c2ccccc2)NC(=O)NC1=O` (centres undefined), 111%.
Take `C=CC[N+](C)(C)C`: the growth was 108%.
For `O=C1N(C[P+](c2ccccc2)(c2ccccc2)c2ccccc2)CCCN1C[P+](c1ccccc1)(c1ccccc1)c1ccccc1`, the growth was 90.8%.
As for `Brc1cnc2ccccc2c1`, the figure is 113%; as for `Nc1ccc(N)c([N+](=O)[O-])c1`, 80.9%.
As for `CSC[C@H](NC(=O)COc1cccc2cnccc12)C(=O)NC(Cc1ccccc1)C(O)C(=O)N1CSC[C@H]1C(=O)NC(C)(C)C` (some centres undefined), the growth is 93.8%.
As for `OC(c1ccccn1)C(O)c1ccccn1` (centres undefined), the figure is 108%; as for `CCNCCCCNCCCCNCCCCNCCCCNCC`, 109%.
As for `NC(=S)CN1CCOCC1`, the figure is 106%.
As for `CC(C)=CC(=O)OC(=O)C=C(C)C`, the figure is 99.6%; as for `COc1ccc(C(O)c2ccccc2)cc1` (centres undefined), 95.5%; as for `N#CC(=Nc1cccc(F)c1)C1=C(O)c2ccccc2C1=O`, 84.5%.
As for `COC(=O)c1ccc(NC(=O)CCl)cc1`, the growth is 64.9%.
As for `O=C(O)CCC(NC(=O)OCc1ccccc1)C(=O)O` (centres undefined), the figure is 97%; as for `Cc1cc(C)cc(NCCC#N)c1`, 106%.
To `O=C(O)/C=C/c1ccc2c(c1)CCC2` belongs 118%.
Turning to `O=C1OC(=O)C2C1C1(Cl)C(Cl)=C(Cl)C2(Cl)C2C(=O)OC(=O)C21` (centres undefined), the growth was 122%.
To `CC(=O)N(C)c1ccc([N+](=O)[O-])cc1` belongs 102%; to `COc1ccc(/C(C#N)=C2C=C/C(=N/O)c3ccccc3\2)cc1`, 10.2%.
To `CCOC(=O)C1=C(C)NC(=O)NC1c1cccs1` (centres undefined) belongs 110%; to `COc1cc(C2c3cc4c(cc3C3OC(=O)C2C3CO)OCO4)cc(OC)c1OC` (centres undefined), 30.3%.
To `O=C(CCl)N1CCN(C/C=C/c2ccccc2)CC1` belongs 100%.
As to `CC(C)(C)n1nc(C2CC2)c(Br)c1NC(=O)c1ccccc1F`, the growth was 100%.
Take `CCOC(=O)C/C(C)=N\O`: the growth is 105%.
To `O=C(CS)Nc1ccc2ccccc2c1` belongs 106%; to `C=CCCCCCCCCCOC(C)=O`, 97%; to `COc1cc(-c2ccc(NC(=O)NC3CC3)c(OC)c2)ccc1NC(=O)NC1CC1`, 71.1%.
Consider `CC(=O)OCC(=O)[C@@]1(O)CC[C@H]2[C@@H]3CC[C@@H]4C[C@H](O)CC[C@]4(C)[C@H]3C(=O)C[C@@]21C`, for which the growth is 103%.
Turning to `NC(=O)NC(=O)c1ccc(Cl)cc1`, the growth is 48.2%.
Consider `NC(=O)c1ccc(N=C(N)N=C(N)N)cc1`, for which the growth was 106%.
For `Oc1ccc(Cc2ccccc2)c2cccnc12`, the growth was 31%.
To `C/C(=C\c1cc(Cl)ccc1OCC(=O)O)[N+](=O)[O-]` belongs 123%; to `O=[N+]([O-])c1ccc(Cl)c(S(=O)(=O)O)c1`, 110%; to `CC(CN1CCCCC1)NC(=O)c1scnc1-c1ccccc1` (centres undefined), 114%.
